Experimental data taken from US20200172896, “EVOLUTION OF BIOACTIVE SEQUENCE-DEFINED SYNTHETIC POLYMERS USING DNA-TEMPLATED POLYMERIZATION” (President and Fellows of Harvard College, published 2020).

Target: PCSK9 (Homo sapiens, UniProt Q8NBP7;Q8NBP7 Q8NBP7:31-152,Q8NBP7:153-692)
Assay: SPR; vs PCSK9-A5; salmon sperm DNA
Conditions: tags: ACROBiosystems PC9-H5223; label: 5' dual biotin-iSp18; ssDNA; as PCSK9-A5 except codon 13 CAC unmodified [codon 13 CAC (nt 55-57) unmodified; other codons as PCSK9-A5 (including phenol at codon 9 TTT nt 43-45, cyclopentyl at codon 14 CTT nt 58-60)]

Chain of PCSK9 (Q8NBP7 31-152, chain 1 of 2): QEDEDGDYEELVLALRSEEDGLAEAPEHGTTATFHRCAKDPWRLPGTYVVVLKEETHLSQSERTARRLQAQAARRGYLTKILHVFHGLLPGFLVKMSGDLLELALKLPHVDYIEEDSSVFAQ
Chain of PCSK9 (Q8NBP7 153-692, chain 2 of 2): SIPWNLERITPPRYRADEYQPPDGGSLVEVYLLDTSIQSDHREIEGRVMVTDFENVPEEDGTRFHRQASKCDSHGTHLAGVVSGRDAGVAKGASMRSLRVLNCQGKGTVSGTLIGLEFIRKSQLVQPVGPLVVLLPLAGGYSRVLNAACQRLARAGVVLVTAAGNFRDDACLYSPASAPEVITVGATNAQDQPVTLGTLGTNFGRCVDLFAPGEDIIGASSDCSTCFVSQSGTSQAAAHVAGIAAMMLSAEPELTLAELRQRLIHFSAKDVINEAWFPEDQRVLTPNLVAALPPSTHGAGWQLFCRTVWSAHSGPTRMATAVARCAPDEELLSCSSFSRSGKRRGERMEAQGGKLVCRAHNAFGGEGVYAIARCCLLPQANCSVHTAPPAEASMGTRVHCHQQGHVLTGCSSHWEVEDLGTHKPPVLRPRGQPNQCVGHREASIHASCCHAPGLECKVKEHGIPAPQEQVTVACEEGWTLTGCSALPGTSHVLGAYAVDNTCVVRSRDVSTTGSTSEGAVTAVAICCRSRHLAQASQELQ

Question: With “CGAATCAGATTGGACCAGCCACGTTACTGATTCTTCTACCGTTTTTGCCCCCGGCACCTTCTGGAGTCCAGATGTAGGTAG” as the sequence, how does the binding signal read?
Answer: The binding signal was ~2 fold reduction in affinity.
